Laboratory results: PubChem BioAssay AID1159580 (chemical genetic matrix, 2015)
The campaign covered roughly 5,500 compounds. About 2,000 (36%) were called active. Another 18% or so got no clear call; they are omitted. Cut-off read from the data, not from the text of the source: active = normalized growth mostly below about 0.91 (no sharp cut-off); inconclusive = no clear call, values can overlap the other calls; inactive = mostly above about 0.92. Some of the results follow.

Experiment: chemical genetic growth profiling, strain panel (AID 1159580);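 note: tested at 20 µM; growth read once vehicle control cultures reached saturation at 30 °C; 1 = growth at the plate median or of vehicle wells; lower values mean less growth of the strain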
Settings: growth OD

Measured: normalized growth

NC(=O)c1cc([N+](=O)[O-])cc([N+](=O)[O-])c1
active: S. cerevisiae deletion strains, locus YNL248C, strain rpa49, stronger effect = lower value 0.879
inactive: S. cerevisiae deletion strains, locus YJR075W, strain HOC1, stronger effect = lower value 1 | S. cerevisiae deletion strains, locus YKL009W, strain mrt4, stronger effect = lower value 0.985 | S. cerevisiae deletion strains, locus YKL068W, stronger effect = lower value 1 | S. cerevisiae deletion strains, locus YKL085W, strain MDH1 (second series), stronger effect = lower value 0.999 | S. cerevisiae deletion strains, locus YKL085W, strain MDH1, stronger effect = lower value 0.999 | S. cerevisiae deletion strains, locus YKL160W, strain elf1, stronger effect = lower value 1.01 | S. cerevisiae deletion strains, locus YKL190W, strain CNB1, stronger effect = lower value 1.01 | S. cerevisiae deletion strains, locus YKR001C, strain vps1, stronger effect = lower value 0.997 | S. cerevisiae deletion strains, locus YKR026C, strain gcn3, stronger effect = lower value 1.02 | S. cerevisiae deletion strains, locus YKR091W, strain srl3, stronger effect = lower value 1.02 | S. cerevisiae deletion strains, locus YLL001W, strain dnm1, stronger effect = lower value 1.06 | S. cerevisiae deletion strains, locus YLL026W, stronger effect = lower value 1.01 | S. cerevisiae deletion strains, locus YLL041C, strain sdh2, stronger effect = lower value 1 | S. cerevisiae deletion strains, locus YLR027C, strain aat2, stronger effect = lower value 0.989 | S. cerevisiae deletion strains, locus YLR039C, strain RIC1, stronger effect = lower value 1.24 | S. cerevisiae deletion strains, locus YLR058C, strain SHM2, stronger effect = lower value 1.01 | S. cerevisiae deletion strains, locus YLR102C, strain apc9, stronger effect = lower value 1 | S. cerevisiae deletion strains, locus YLR113W, strain HOG1, stronger effect = lower value 0.988 | S. cerevisiae deletion strains, locus YLR221C, strain rsa3, stronger effect = lower value 1.02 | S. cerevisiae deletion strains, locus YLR258W, strain gsy2, stronger effect = lower value 1 | S. cerevisiae deletion strains, locus YLR262C, strain YPT6 (second series), stronger effect = lower value 1.11 | S. cerevisiae deletion strains, locus YLR262C, strain YPT6, stronger effect = lower value 1.2 | S. cerevisiae deletion strains, locus YLR268W, strain sec22, stronger effect = lower value 0.963 | S. cerevisiae deletion strains, locus YLR320W, strain mms22, stronger effect = lower value 1.01 | S. cerevisiae deletion strains, locus YLR330W, strain CHS5, stronger effect = lower value 1.02 | S. cerevisiae deletion strains, locus YLR342W, strain FKS1 (second series), stronger effect = lower value 1.02 | S. cerevisiae deletion strains, locus YLR342W, strain FKS1, stronger effect = lower value 1.02 | S. cerevisiae deletion strains, locus YLR357W, strain rsc2, stronger effect = lower value 1 | S. cerevisiae deletion strains, locus YLR370C, strain arc18, stronger effect = lower value 1.02 | S. cerevisiae deletion strains, locus YLR371W, strain rom2, stronger effect = lower value 0.998 | S. cerevisiae deletion strains, locus YLR384C, strain iki3, stronger effect = lower value 1.02 | S. cerevisiae deletion strains, locus YLR418C, strain cdc73, stronger effect = lower value 0.861 | S. cerevisiae deletion strains, locus YML016C, strain PPZ1, stronger effect = lower value 1.03 | S. cerevisiae deletion strains, locus YML032C, strain rad52, stronger effect = lower value 0.974 | S. cerevisiae deletion strains, locus YML120C, strain ndi1, stronger effect = lower value 1.02 | S. cerevisiae deletion strains, locus YML124C, strain tub3, stronger effect = lower value 0.998 | S. cerevisiae deletion strains, locus YMR058W, strain fet3, stronger effect = lower value 0.955 | S. cerevisiae deletion strains, locus YMR078C, strain ctf18, stronger effect = lower value 0.999 | S. cerevisiae deletion strains, locus YMR125W, strain sto1, stronger effect = lower value 1.01 | S. cerevisiae deletion strains, locus YMR129W, stronger effect = lower value 1.02 | S. cerevisiae deletion strains, locus YMR205C, strain PFK2, stronger effect = lower value 1.04 | S. cerevisiae deletion strains, locus YMR223W, strain ubp8, stronger effect = lower value 0.979 | S. cerevisiae deletion strains, locus YMR231W, strain pep5, stronger effect = lower value 1.01 | S. cerevisiae deletion strains, locus YMR307W, strain GAS1, stronger effect = lower value 0.972 | S. cerevisiae deletion strains, locus YNL067W, strain RPL9B, stronger effect = lower value 0.999 | S. cerevisiae deletion strains, locus YNL071W, strain lat1, stronger effect = lower value 0.998 | S. cerevisiae deletion strains, locus YNL128W, strain TEP1, stronger effect = lower value 0.982 | S. cerevisiae deletion strains, locus YNL183C, strain NPR1, stronger effect = lower value 0.935 | S. cerevisiae deletion strains, locus YNL209W, strain ssb2, stronger effect = lower value 1.01 | S. cerevisiae deletion strains, locus YNL233W, strain BNI4, stronger effect = lower value 1.01 | S. cerevisiae deletion strains, locus YNL250W, strain rad50, stronger effect = lower value 1.01 | S. cerevisiae deletion strains, locus YNL271C, strain bni1, stronger effect = lower value 0.974 | S. cerevisiae deletion strains, locus YNL298W, strain CLA4, stronger effect = lower value 0.983 | S. cerevisiae deletion strains, locus YNL307C, strain MCK1, stronger effect = lower value 0.979 | S. cerevisiae deletion strains, locus YNL322C, strain KRE1 (second series), stronger effect = lower value 1.04 | S. cerevisiae deletion strains, locus YNL322C, strain KRE1, stronger effect = lower value 1.02 | S. cerevisiae deletion strains, locus YNR049C, strain mso1, stronger effect = lower value 1.01 | S. cerevisiae deletion strains, locus YNR052C, strain pop2, stronger effect = lower value 0.985 | S. cerevisiae deletion strains, locus YOL006C, strain TOP1, stronger effect = lower value 0.927 | S. cerevisiae deletion strains, locus YOL012C, strain htz1 0.763 | S. cerevisiae deletion strains, locus YOL147C, strain pex11, stronger effect = lower value 0.998 | S. cerevisiae deletion strains, locus YOR001W, strain rrp6, stronger effect = lower value 0.984 | S. cerevisiae deletion strains, locus YOR061W, strain CKA2, stronger effect = lower value 1.01 | S. cerevisiae deletion strains, locus YOR069W, strain VPS5, stronger effect = lower value 1.01 | S. cerevisiae deletion strains, locus YOR070C, strain gyp1, stronger effect = lower value 1 | S. cerevisiae deletion strains, locus YOR080W, strain dia2, stronger effect = lower value 1.02 | S. cerevisiae deletion strains, locus YOR083W, strain WHI5, stronger effect = lower value 1.02 | S. cerevisiae deletion strains, locus YOR106W, strain vam3, stronger effect = lower value 1 | S. cerevisiae deletion strains, locus YOR136W, strain idh2, stronger effect = lower value 0.993 | S. cerevisiae deletion strains, locus YOR144C, strain elg1, stronger effect = lower value 0.998 | S. cerevisiae deletion strains, locus YOR184W, strain ser1, stronger effect = lower value 0.976 | S. cerevisiae deletion strains, locus YOR231W, strain MKK1, stronger effect = lower value 0.963 | S. cerevisiae deletion strains, locus YOR265W, strain rbl2, stronger effect = lower value 1 | S. cerevisiae deletion strains, locus YOR270C, strain vph1, stronger effect = lower value 1.02 | S. cerevisiae deletion strains, locus YOR290C, strain snf2, stronger effect = lower value 1.01 | S. cerevisiae deletion strains, locus YOR316C, strain cot1, stronger effect = lower value 0.995 | S. cerevisiae deletion strains, locus YPL051W, strain arl3, stronger effect = lower value 0.97 | S. cerevisiae deletion strains, locus YPL055C, strain LGE1, stronger effect = lower value 0.96 | S. cerevisiae deletion strains, locus YPL078C, strain atp4, stronger effect = lower value 1.01 | S. cerevisiae deletion strains, locus YPL106C, strain sse1, stronger effect = lower value 1.02 | S. cerevisiae deletion strains, locus YPL240C, strain hsp82, stronger effect = lower value 1.01 | S. cerevisiae deletion strains, locus YPL241C, strain CIN2, stronger effect = lower value 1.03 | S. cerevisiae deletion strains, locus YPL256C, strain CLN2, stronger effect = lower value 0.965 | S. cerevisiae deletion strains, locus YPR119W, strain clb2, stronger effect = lower value 1 | S. cerevisiae deletion strains, locus YPR141C, strain kar3, stronger effect = lower value 1 | S. cerevisiae deletion strains, locus YPR163C, strain tif3, stronger effect = lower value 0.995 | S. cerevisiae deletion strains, locus YPR167C, strain met16, stronger effect = lower value 0.992 | S. cerevisiae deletion strains, strain wtn01, stronger effect = lower value 0.98 | S. cerevisiae strains, strain wild type, stronger effect = lower value 1.01
